In PMC5540273 (PLoS ONE, 2017):
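Also: KINOMEscan kinase panel screen.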

These molecules were tested on CIT. Details: concentration: 1 μM,replicates: in singlicate; n = 1.
In the case of `COC(=O)Nc1nc2cc(Oc3ccc(NC(=O)Nc4cc(C(F)(F)F)ccc4Cl)cc3)ccc2[nH]1.Cl` [GW697465], the “%Inh” value is reported as 97.9%. `O=C(Nc1n[nH]c2cc(-c3ccco3)ccc12)C1CC1` [SB-737447] was tested, and the “%Inh” value was 1%. `Cc1cccc2c(-c3ccncc3)c(-c3ccc(F)cc3)nn12.Cl` [GW461487] was tested, and the “%Inh” value was 90%. In the case of `CN1CCN(CCNc2nc3cc(Oc4ccc(NC(=O)Nc5cc(C(F)(F)F)ccc5F)cc4)ccc3[nH]2)CC1.Cl.Cl` [GW768504], the “%Inh” value is reported as 67%. In the case of `c1ccc(Oc2ccc(Nc3ccnc4ccc(-c5ccccn5)cc34)cc2)cc1` [GW407034], the “%Inh” value is reported as 4%. In the case of `CC(=O)Nc1nc2cnc(Nc3cc(NC(=O)c4cccc(CC(C)(C)C#N)c4)ccc3C)nc2s1`, the “%Inh” value is reported as 68%. For `O=C(NCC1CC1)c1ccc(-c2cc(C(=O)NC3CC3)ccc2F)cc1` [GW810445], the “%Inh” value was 25%. In the case of `Cc1ccc(CC(=O)N2CCc3cc(-c4cn(C)c5ncnc(N)c45)ccc32)cc1` [GSK2634758], the “%Inh” value is reported as 19%. For `CSc1nccc(-c2c(-c3ccc(F)cc3)ncn2CCCN2CCOCC2)n1.Cl` [SB-217146], the “%Inh” value was 0%. In the case of `O=C(Nc1ccccc1)c1cccc(Oc2ccc3nccn3n2)c1`, the “%Inh” value is reported as 32%. With `COc1cccc(C2=C(Nc3cccc(Cl)c3)C(=O)NC2=O)c1` [SB-341556] the “%Inh” value was 0%. `Cn1ccc2ncnc(Oc3ccc(NC(=O)Nc4cccc(C(F)(F)F)c4)c(Cl)c3)c21` was tested, and the “%Inh” value was 57%. In the case of `Cc1ccn2nc(-c3ccc(F)cc3)c(-c3ccncc3)c2c1.Cl` [GW457859], the “%Inh” value is reported as 100%. `CCCC(=O)Nc1n[nH]c2ncccc12` [SB-601436] was tested, and the “%Inh” value was 0%. With `Cn1ccc2ncnc(Oc3ccc(NC(=O)Nc4cccc(C(F)(F)F)c4)c(F)c3)c21` the “%Inh” value was 78%. `C[C@@H]1CNc2c(sc3ccc4nc(-c5ccc(O)cc5)ccc4c23)C(=O)N1` was tested, and the “%Inh” value was 54%. In the case of `N#Cc1cccc(C(=O)NC2CCN(c3ccnc(Nc4ccc(F)cc4)n3)C2)c1` (stereo not shown) [GSK1379708], the “%Inh” value is reported as 11%. With `Nc1nccc(-c2ccc3c(N)n[nH]c3c2)n1` [GSK1034945] the “%Inh” value was 54%. With `COc1cccc(CNC(=O)NC2CCN(c3ccnc(Nc4cc(OC)c(OC)c(OC)c4)n3)C2)c1` (stereo not shown) [GSK1379765] the “%Inh” value was 28%. `COc1cc2c(Nc3ccc(NC(=O)c4ccccc4)cc3)ncnc2cc1OCCCN1CCOCC1` [GSK301329] was tested, and the “%Inh” value was 9%. `CC(=O)Nc1ccc(-c2cc3ncnc(SCC(=O)O)c3s2)cc1` was tested, and the “%Inh” value was 0%. `CCn1c(-c2nonc2N)nc2cncc(Br)c21` [SB-738004] was tested, and the “%Inh” value was 0%. In the case of `CCOC(=O)N1CCC(n2cnc(-c3ccc(F)cc3)c2-c2ccnc(N)n2)CC1` [SB-219952], the “%Inh” value is reported as 41%. `NC(=O)Nc1sc(-c2ccc(F)cc2)cc1C(N)=O` [GW789449] was tested, and the “%Inh” value was 27%. In the case of `COc1cc2ncn(-c3cc(OCC4CCCCC4)c(C(N)=O)s3)c2cc1OC` [GSK204559], the “%Inh” value is reported as 10%. In the case of `Cl.Cl.NC[C@H](CC1CCCCC1)NC(=O)c1ccc(-c2ccnc3[nH]ccc23)s1` [GSK1581428], the “%Inh” value is reported as 99%. In the case of `Cc1n[nH]c2cc(Nc3ccnc(Nc4cccc(CN5CCOCC5)c4)n3)ccc12` [GW682569], the “%Inh” value is reported as 35%. `Cc1ccc(Nc2ccnc(Nc3ccc4c(c3)CS(=O)(=O)C4)n2)cc1O.Cl` [GW579362] was tested, and the “%Inh” value was 69%. With `Cc1ccc2c(-c3ccnc(Nc4ccc(C(F)(F)F)cc4)n3)cnn2n1` [GW819776] the “%Inh” value was 19%. In the case of `CS(=O)(=O)c1cccc(CNc2nc(Nc3ccc4c(c3)[C@@H]3C[C@@H]4CNC3=O)ncc2C(F)(F)F)c1`, the “%Inh” value is reported as 51%. `Cl.c1ccc(Oc2ccc(Nc3ccnc4cc(-c5ccc(CN6CCNCC6)o5)ccc34)cc2)nc1` [GW567142] was tested, and the “%Inh” value was 9%. In the case of `CN(c1ccc2c(c1)nc(NCc1ccc(F)cc1)n2C)c1ccnc(Nc2ccc(CS(C)(=O)=O)cc2)n1.Cl` [GW813244], the “%Inh” value is reported as 86%. For `CS(=O)c1ccc(-c2coc3ccc(-c4n[nH]c(=O)o4)cc23)cc1` (stereo not shown), the “%Inh” value was 0%. In the case of `Cn1ccc2ncnc(Oc3ccc(NC(=O)Nc4ccnc(C(F)(F)F)c4)c(Cl)c3)c21`, the “%Inh” value is reported as 18%. `C[C@@H]1CCN(C(=O)N2CCCC2)C[C@@H]1N(C)c1ncnc2[nH]ccc12` was tested, and the “%Inh” value was 13%. With `CCn1c(-c2nonc2N)nc2cncc(CNC3CCNCC3)c21.Cl` [SB-747651] the “%Inh” value was 24%. In the case of `Cc1cccc(-c2nc(Nc3ccncc3)c3sccc3n2)n1` [GW869641], the “%Inh” value is reported as 96.6%.
